# Only some compounds are listed: those with a hit (about 2% of all), similar ones and a draw of the others.
# PKA-R1A activ: activators of PKA-R1A holoenzyme, primary screen, biochemical, fluorescence polarization, Cy5-IP20, bovine R1A, mouse PKAc; 340,000 compounds, 0.083% hits; activation, % at 11.4 µM; cAMP-dependent protein kinase type I-alpha regulatory subunit (Bos taurus) + …; AID 504707, 2011; PKA-R1A dissociation; scaled: DMSO 0%, 113 µM cGMP 100%;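 active = percent activation above the mean of all tested compounds plus 3 SD, cut at about 19% in these data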;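 also: higher means more PKAc released from R1A so a rise in polarization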
# bovine MsrA act: bovine MsrA enzyme activators, primary screen, biochemical, absorbance, HTS; Methionine sulfoxide reductase A (Bos taurus); purified bovine MsrA, absorbance read-out; activation, % at 10.6 µM; 360,000 compounds, 0.3% hits; in the data active = activation above about 7.5%;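 also: 0% = vehicle and 100% = reference activator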
# Mot1-301 SUMO: yeast Mot1-301 growth rescue at high temperature, primary screen, SUMOylation pathway inhibitor project, S. cerevisiae, ATP luminescence, 38.5C; S. cerevisiae Mot1-301 growth rescue; percent above DMSO median, 100 means doubled; growth rescue, % at 18.8 µM; 320,000 compounds, 1% hits;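 active = every valid replicate shows activation above 250% relative to neutral control wells; inactive = the rest, any valid replicate at or below 250%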;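 also: OY570 slx delta 5 strain wells were the positive control but not used for scaling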
# PKA-R2B act: activators of PKA-R2B holoenzyme, primary screen, biochemical, fluorescence polarization, Cy5-IP20, human; activation, % at 11.4 µM; cAMP-dependent protein kinase catalytic subunit beta (Homo sapiens) + cAMP-dependent …; 340,000 compounds, 0.079% hits; PKA-R2B holoenzyme dissociation; R2B truncated from residue 108, S112A mutant; 0% DMSO only, 100% 113 µM cGMP;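 active = activation above a cutoff set at the mean over all compounds plus 3 SD, cut at about 18% in these data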;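 also: higher means more holoenzyme dissociation and a rise in polarization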
# Target sequence (P31323 whole entry, looked up, other chains not shown, the tested form may be a part): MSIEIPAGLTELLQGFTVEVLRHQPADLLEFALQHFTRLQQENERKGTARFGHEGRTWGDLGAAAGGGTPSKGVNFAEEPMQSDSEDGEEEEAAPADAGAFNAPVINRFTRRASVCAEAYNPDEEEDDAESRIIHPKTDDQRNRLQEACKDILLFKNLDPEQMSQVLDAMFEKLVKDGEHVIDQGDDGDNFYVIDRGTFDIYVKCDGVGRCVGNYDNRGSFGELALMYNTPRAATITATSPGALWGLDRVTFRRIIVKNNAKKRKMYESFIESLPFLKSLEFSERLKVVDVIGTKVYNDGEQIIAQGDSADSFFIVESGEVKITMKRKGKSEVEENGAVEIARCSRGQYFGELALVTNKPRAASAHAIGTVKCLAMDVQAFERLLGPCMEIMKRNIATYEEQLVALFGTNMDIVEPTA
# MsrA inhibitor: bovine MsrA enzyme inhibitors, primary screen, biochemical, absorbance, HTS. Methionine sulfoxide reductase A (Bos taurus). purified bovine MsrA, absorbance read-out. inhibition, % at 15.5 µM. 360,000 compounds, 0.75% hits;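 also: 0% = vehicle wells with enzyme and 100% = reference inhibitor wells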
# MsrA activ conf: bovine MsrA activators, retest, confirmation, biochemical, absorbance, HTS | shares compounds with bovine MsrA act | purified bovine MsrA, absorbance read-out | activation, % at 10.6 µM | 1,000 compounds, 12% hits | AID 602270, 2012; in the data active = activation above about 4%;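 also: enzyme coupled to thioredoxin and thioredoxin reductase with NADPH; 0% = vehicle wells and 100% = reference activator wells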
# MsrA inh confirm: bovine MsrA inhibitors, retest, confirmation, biochemical, absorbance, HTS; AID 651822, 2012; purified bovine MsrA, absorbance read-out; 2,300 compounds, 41% hits; inhibition, % at 15.5 µM; shares compounds with MsrA inhibitor;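 also: coupled to thioredoxin reductase with NADPH and selenocystamine and DMSO as substrate; 0% = vehicle only and 100% = full effect of reference inhibitor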
# * = called active by the depositor; nt = no result given; ! = not confirmed by another sample. Rule as the data show it, unless noted: active = inhibition above about 4.5%; inactive = the rest.
SMILES,PKA-R1A activ,bovine MsrA act,Mot1-301 SUMO,PKA-R2B act,MsrA inhibitor,MsrA inh confirm,others
O=S1(=O)N(CCN2CC=C(c3c[nH]c4cc(F)ccc34)CC2)c2cccc3c2N1CCC3,-6,7.8*,-16,1,-1,nt,MsrA activ conf=-1
CC(=O)NC(Cc1ccc(N(CCCl)CCCl)cc1)C(=O)O (centres undefined),-7,-11,0,-8,1,nt,
CCOP(=O)(Nc1ccc2c(c1)C(=NNC(N)=S)c1ccccc1-2)OCC,1,-1,nt,2,15*,11*,
CCCCC(=O)N/N=C/c1c(O)n(Cc2ccco2)c(=O)[nH]c1=O,1,-2,-1,0,2,nt,
O=C(c1ccc(Cl)cc1)C1CCCN(Cc2ccc3c(c2)OCCO3)C1 (centres undefined),3,0,211,-1,0,nt,
COc1ccc(-c2cc(=NCCCCCC(=O)O)c3cc(C)ccc3o2)cc1,13,-8,nt,2,6.3*,7.0*!,
CCc1ccc(-n2c(O)c(/C=N/NC(=O)c3ccncc3)c(=O)[nH]c2=O)cc1,4,-6,24,7,4.7*,4.6*,
OC1CN2CCC(O)C2C(O)C1O (centres undefined),nt,nt,nt,nt,0,nt,
C[n+]1c(-c2ccccc2)c2cc(N)ccc2c2ccc(N)cc21,-5,4,116,5,44*,34*,
CN1C(=O)N(C)C(=O)C2(Sc3ccccc3C2=O)C1=O,-1,-2,-9,-13,59*,1,
CCCCNC(=S)N1CCn2cccc2C1c1cccnc1 (centres undefined),-14,-2,5,5,1,nt,
COC(=O)C1=C(c2ccc(F)cc2OCc2ccccc2)C[C@@H]2CC[C@H]1N2C(=O)NCC1CC1,0,8.4*,2,-2,1,nt,MsrA activ conf=0
OCC[n+]1c2ccccc2nc2ccc(N3CCOCC3)cc21,nt,21*,-13,nt,5.8*,nt,MsrA activ conf=10*
c1ccc(CCN2CCC3CCNC3C2)cc1 (centres undefined),nt,nt,nt,nt,0,nt,
CC1=CC(=C2C(=O)NC(=O)NC2=O)C=C(C(F)(F)F)N1C(C)C,2,-5,-3,12,4.9*,2,
C[C@@H]1CNCCN1c1ccc(N2CC[C@@H](O)C2)c(C#N)c1,nt,nt,nt,nt,0,nt,
COc1ccc(OC)c(/C=N/OC(=O)Nc2ccc(Cl)cc2)c1,-19,0,298,3,2,nt,
CN1C2CCC1CC(OC(=O)c1ccc(Cl)cc1)C2 (centres undefined),1,-1,-4,8,0,nt,
COc1cc2c(cc1O)C[C@H]1c3c(cc(O)c(OC)c3-2)CCN1C,3,-4,135,-7,21*,9.2*,
N[C@@H](Cc1ccc(N(CCCl)CCCl)cc1)C(=O)O,0,0,-9,3,1,nt,
O=c1[nH]c(=O)n(CCC2=CCCCC2)c(O)c1/C=N/Nc1cccc2ccccc12,-4,-3,9,3,1,nt,
CCN1CCN(c2cc(N3CCCC3)c(F)cc2[N+](=O)[O-])CC1,-4,-1,-5,-3,0,nt,
CNC(=S)N1CCn2cccc2C1c1cccnc1 (centres undefined),-4,20*,-9,-6,2,nt,MsrA activ conf=-4
CCC(C)C(=O)N[C@@H](c1ccccc1)[C@@H](O)C(=O)O[C@H]1C[C@@]2(O)[C@@H](OC(=O)c3ccccc3)C3[C@](C)(C(=O)[C@H](OC(C)=O)C(=C1C)C2(C)C)[C@@H](O)C[C@H]1OC[C@@]31OC(C)=O (some centres undefined),-4,-1,4,-4,0,nt,
COc1ccc2c(C)c(CC(=O)N3C[C@H]4C[C@@H](C3)c3cccc(=O)n3C4)c(=O)oc2c1C,-11,-4,3,6,4.9*,2,
SMILES,PKA-R1A activ,bovine MsrA act,Mot1-301 SUMO,PKA-R2B act,MsrA inhibitor,MsrA inh confirm,others
CC(C)(C)c1cc(O)ccc1O,nt,nt,nt,nt,1,nt,
COC(=O)C1C(c2ccccc2)CC2CCC1N2C (centres undefined),nt,nt,nt,nt,-1,nt,
CN(C)c1ccc(C=C2C(=O)NC(=S)NC2=O)cc1[N+](=O)[O-],-1,-8,105,-7,7.3*,3,
O=c1[nH]cnc2nc(-c3ccc(N(CCCl)CCCl)cc3)[nH]c12,-11,-3,nt,-3,5.1*,2,
COc1ccc2nc(-c3ccc(CN4CCC(n5c(=O)[nH]c6cc(Cl)ccc65)CC4)cc3)c(-c3ccccc3)nc2c1,nt,nt,nt,nt,1,nt,
COC(=O)C1=C(c2ccc(F)cc2OCc2ccccc2)C[C@@H]2CC[C@H]1N2C(=O)NCc1ccccc1,-1,-8,4,-1,-1,nt,
C/C=C(\C)C(=O)N[C@@H](c1ccccc1)[C@@H](O)C(=O)O[C@H]1C[C@@]2(O)[C@@H](OC(=O)c3ccccc3)C3[C@](C)(C(=O)[C@H](OC(C)=O)C(=C1C)C2(C)C)[C@H](O)C[C@H]1OC[C@@]31OC(C)=O (some centres undefined),-3,10*,313,6,0,nt,MsrA activ conf=-1
CC[C@]12CCN(CC3(O)CC3)[C@H](Cc3ccc(O)cc31)C2(C)C,nt,nt,nt,nt,-1,nt,
CC(=O)Nc1ccc(N=Cc2c(O)n(Cc3ccco3)c(=O)[nH]c2=O)cc1,nt,-4,14,nt,5.2*,6.0*,
O=C1Nc2ccccc2/C1=C/c1cnc[nH]1,6,-3,-13,-2,6.4*,4,
CC1C2Cc3ccc(O)cc3C1(C)CCN2CC1CC1 (centres undefined),nt,nt,nt,nt,-1,nt,
CCOC(=O)C1(c2ccccc2)CCN(CCC(=O)Nc2ccc(F)cc2)CC1,3,0,10,-5,0,nt,
N/C(=N\N=C/c1ccc(-c2ccc(O)c(C(=O)O)c2)o1)N[N+](=O)[O-],6,-4,-9,-4,5.2*,4.7*,
Cn1ncnc2c(=O)n(C)c(=O)nc1-2,-15,14*,-8,-7,nt,nt,MsrA activ conf=12*
O=c1[nH]c(=S)n(-c2cccc(Cl)c2)c(O)c1C=NCCN1CCNCC1,5,1,7,9,3,nt,
O=c1[nH]sc2cc(F)ccc12,-4,12*,nt,-2,0,nt,MsrA activ conf=10*
O=P(C(c1ccc2c(c1)OCO2)N1CCOCC1)(N1CCOCC1)N1CCOCC1 (centres undefined),-5,13*,23,3,-1,nt,MsrA activ conf=-3
O=C(NCCN1CCC2(CC1)C(=O)NCN2c1ccccc1)c1cccc(F)c1,nt,nt,nt,nt,-1,nt,
